# Reference: PubChem BioAssay AID1159580 (chemical genetic matrix, 2015)
# The whole screen tested about 5,500 compounds, of which about 2,000 (36%) were called active. Roughly 18% stayed inconclusive and do not appear here. This is one part of the list. Unmarked numbers belong to inactive results. Cut-off read from the data, not from the text of the source: active = normalized growth mostly below about 0.91 (no sharp cut-off); inconclusive = no clear call, values can overlap the other calls; inactive = mostly above about 0.92.
# Assay: chemical genetic growth profiling, strain panel (AID 1159580);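 note: tested at 20 µM; growth read once vehicle control cultures reached saturation at 30 °C; 1 = growth at the plate median or of vehicle wells; lower values mean less growth of the strain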
# Conditions: S. cerevisiae deletion strains, growth OD
compound,measurement,setting,value
O=C(Nc1cc2ccccc2s1)N1CCN(Cc2c(F)cccc2Cl)CC1,normalized growth,"locus YAR019C, strain CDC15, active compounds read low",0.994
same,normalized growth,"locus YBL105C, strain PKC1, active compounds read low",0.974
same,normalized growth,"locus YBR135W, strain CKS1, active compounds read low",0.986
same,normalized growth,"locus YBR136W, strain MEC1, active compounds read low",0.973
same,normalized growth,"locus YBR160W, strain CDC28, active compounds read low",0.972
same,normalized growth,"locus YDL017W, strain CDC7, active compounds read low",0.983
same,normalized growth,"locus YDL028C, strain MPS1, active compounds read low",0.988
same,normalized growth,"locus YDL101C, strain DUN1, active compounds read low",0.982
same,normalized growth,"locus YDL108W, strain KIN28, active compounds read low",0.989
same,normalized growth,"locus YDL132W, strain cdc53, active compounds read low",0.983
same,normalized growth,"locus YDL214C, strain PRR2, active compounds read low",0.938
same,normalized growth,"locus YDR052C, strain DBF4, active compounds read low",0.986
same,normalized growth,"locus YDR054C, strain cdc34, active compounds read low",0.968
same,normalized growth,"locus YDR226W, strain ADK1, active compounds read low",0.979
same,normalized growth,"locus YDR477W, strain SNF1, active compounds read low",0.943
same,normalized growth,"locus YER123W, strain YCK3, active compounds read low",0.946
same,normalized growth,"locus YER133W, strain GLC7, active compounds read low",0.95
same,normalized growth,"locus YFL009W, strain cdc4, active compounds read low",0.981
same,normalized growth,"locus YFL029C, strain CAK1, active compounds read low",0.984
same,normalized growth,"locus YFR003C, strain YPI1, active compounds read low",0.983
same,normalized growth,"locus YFR019W, strain FAB1, active compounds read low",0.958
same,normalized growth,"locus YFR028C, strain CDC14, active compounds read low",0.988
same,normalized growth,"locus YGR040W, strain KSS1, active compounds read low",0.925
same,normalized growth,"locus YGR052W, strain FMP48, active compounds read low",0.986
same,normalized growth,"locus YGR092W, strain DBF2, active compounds read low",0.972
same,normalized growth,"locus YHR030C, strain SLT2, active compounds read low",0.938
same,normalized growth,"locus YHR079C, strain IRE1, active compounds read low",0.934
same,normalized growth,"locus YHR082C, strain KSP1, active compounds read low",0.982
same,normalized growth,"locus YHR205W, strain SCH9, active compounds read low",0.972
same,normalized growth,"locus YIL147C, strain SLN1, active compounds read low",0.982
same,normalized growth,"locus YJL095W, strain BCK1, active compounds read low",0.927
same,normalized growth,"locus YJL128C, strain PBS2, active compounds read low",0.965
same,normalized growth,"locus YJL157C, strain FAR1, active compounds read low",0.913
same,normalized growth,"locus YJR016C, strain ILV3, active compounds read low",0.997
same,normalized growth,"locus YJR066W, strain TOR1 (second series), active compounds read low",0.904
same,normalized growth,"locus YJR066W, strain TOR1, active compounds read low",0.979
same,normalized growth,"locus YKL048C, strain ELM1, active compounds read low",0.983
same,normalized growth,"locus YKL067W, strain YNK1, active compounds read low",0.946
same,normalized growth,"locus YKL101W, strain HSL1, active compounds read low",0.918
same,normalized growth,"locus YKL193C, strain SDS22, active compounds read low",0.986
same,normalized growth,"locus YKL203C, strain TOR2, active compounds read low",0.975
same,normalized growth,"locus YLR113W, strain HOG1, active compounds read low",0.853 (active)
same,normalized growth,"locus YLR133W, strain CKI1, active compounds read low",0.928
same,normalized growth,"locus YLR403W, strain SFP1, active compounds read low",0.906
same,normalized growth,"locus YML070W, strain DAK1, active compounds read low",0.915
same,normalized growth,"locus YMR001C, strain CDC5, active compounds read low",0.984
same,normalized growth,"locus YMR205C, strain PFK2 (second series), active compounds read low",0.95
same,normalized growth,"locus YMR277W, strain FCP1, active compounds read low",0.983
same,normalized growth,"locus YNL006W, strain LST8, active compounds read low",0.989
same,normalized growth,"locus YNL020C, strain ARK1, active compounds read low",0.928
same,normalized growth,"locus YNL161W, strain CBK1, active compounds read low",0.988
same,normalized growth,"locus YNL183C, strain NPR1, active compounds read low",0.944
same,normalized growth,"locus YNL207W, strain RIO2, active compounds read low",0.976
same,normalized growth,"locus YNL222W, strain SSU72, active compounds read low",0.988
same,normalized growth,"locus YNL307C, strain MCK1 (second series), active compounds read low",0.961
same,normalized growth,"locus YOL078W, strain AVO1, active compounds read low",0.982
same,normalized growth,"locus YOL136C, strain PFK27, active compounds read low",0.911
same,normalized growth,"locus YOR061W, strain CKA2, active compounds read low",0.952
same,normalized growth,"locus YOR119C, strain RIO1, active compounds read low",0.993
same,normalized growth,"locus YOR231W, strain MKK1, active compounds read low",0.877
same,normalized growth,"locus YOR329C, strain SCD5, active compounds read low",0.972
same,normalized growth,"locus YPL031C, strain PHO85, active compounds read low",0.942
same,normalized growth,"locus YPL153C, strain RAD53, active compounds read low",0.917
same,normalized growth,"locus YPL204W, strain HRR25, active compounds read low",0.915
same,normalized growth,"locus YPL209C, strain IPL1, active compounds read low",0.976
same,normalized growth,"locus YPL256C, strain CLN2, active compounds read low",0.888
same,normalized growth,"locus YPR025C, strain CCL1, active compounds read low",0.986
same,normalized growth,"locus YPR106W, strain ISR1, active compounds read low",0.962
same,normalized growth,"locus YPR111W, strain DBF20, active compounds read low",0.962
same,normalized growth,"strain NNK1, active compounds read low",0.972
same,normalized growth,"strain TSCII, active compounds read low",0.986
